From the supplement of paper PMC11577813, “Eurasian spruce bark beetle detects lanierone using a highly expressed specialist odorant receptor, present in several functional sensillum types” (BMC Biology, 2024)
± gives the standard deviation of the averaged measurements.

Each molecule was assayed on ipsdienol A-neuron OSN class (assay: net action potential response of A-neuron (blank-subtracted) (spikes/s (Hz)); higher = stronger excitation). Details: 10 µg on filter paper; neuron: A neuron (large spike amplitude).
Description: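 Single sensillum recordings from antennal olfactory sensilla of live adult Ips typographus. Each compound was 10 µg in paraffin oil on filter paper, delivered as a 0.5 s puff. Net response = spikes in the first 0.5 s of response minus the 0.5 s pre-stimulus count, doubled to give Hz, with blank response subtracted. Values are for the large-spike A-neuron class of each of seven sensillum types that co-house the lanierone B-neuron; N = 1-4 sensilla, averaged.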

| Compound | net action potential response |
| --- | --- |
| O=Cc1ccccc1 [Benzaldehyde] | 2 ± 4 |
| Cc1ccccc1 [Toluene] | -1.33 ± 5 |
| C=CCc1ccc(OC)cc1 [Estragole] | 2.67 ± 1.1 |
